Test results taken from PubChem BioAssay (NCATS).
Records with an inconclusive call do not appear. Active and inactive are the calls of the source. The call rests on the fitted dose curve; in most records, active means well fitted inhibition curve with a large enough effect; inconclusive means small, poorly fitted or top-dose-only effect; inactive means flat fitted curve, though single readings scatter.

What was measured:
Experiment in all cases: qHTS profiling for inhibitors of Plasmodium falciparum proliferation (AID 504749); further: nearly all actives have a fitted effect of over 60% in size
Settings in all cases: P. falciparum in erythrocytes, SYBR Green DNA, 72 h; series mostly up to 28.7 µM
ATS95 = system: ATS95
Method in brief: (§1)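 Quantitative HTS: compounds pinned into medium, infected erythrocytes added (0.3% parasitemia, 2.5% hematocrit), 72 h culture at 37 C under 5% CO2. Saponin/Triton lysis with SYBR Green I, overnight RT, then fluorescence read.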

C2A = system: C2A
Method in brief: as §1

CP185 = system: CP185
Method in brief: as §1

CP192 = system: CP192
Method in brief: as §1

CP194 = system: CP194
Method in brief: as §1

CP201 = system: CP201
Method in brief: as §1

CP203 = system: CP203
Method in brief: as §1

CP211 = system: CP211
Method in brief: as §1

CP215 = system: CP215
Method in brief: as §1

CP217 = system: CP217
Method in brief: as §1

CP237 = system: CP237
Method in brief: as §1

CP238 = system: CP238
Method in brief: as §1

CP247 = system: CP247
Method in brief: as §1

CP250 = system: CP250
Method in brief: as §1

CP252 = system: CP252
Method in brief: as §1

CP256 = system: CP256
Method in brief: as §1

CP262 = system: CP262
Method in brief: as §1

CP266 = system: CP266
Method in brief: as §1

CP268 = system: CP268
Method in brief: as §1

CP269 = system: CP269
Method in brief: as §1

Measured: Potency

CCCCC(=O)N(Cc1ccc(-c2ccccc2-c2nn[nH]n2)cc1)C(C(=O)O)C(C)C (stereo not given)
inactive: all assays above
